Legend:
Details in all cases: concentration: 1 μM,replicates: in singlicate; n = 1
WNK1 = tested on: WNK1
WNK2 = tested on: WNK2
WNK3 = tested on: WNK3
WNK4 = tested on: WNK4
YANK1 = tested on: T1, YANK1
T1 construct: gene STK32A

YANK2 = tested on: T2, YANK2
T2 construct: gene STK32B

YANK3 = tested on: T3, YANK3
T3 construct: gene STK32C

YES = tested on: T4, YES
T4 construct: gene YES1

YSK1 = tested on: T5, YSK1
T5 construct: gene STK25

YSK4 = tested on: T6, YSK4
T6 construct: gene MAP3K19
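Also: KINOMEscan kinase panel screen.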

SMILES	%Inh (WNK1) [%]	%Inh (WNK2) [%]	%Inh (WNK3) [%]	%Inh (WNK4) [%]	%Inh (YANK1) [%]	%Inh (YANK2) [%]	%Inh (YANK3) [%]	%Inh (YES) [%]	%Inh (YSK1) [%]	%Inh (YSK4) [%]
Cc1n[nH]c2cc(Nc3ccnc(Nc4cccc(CN5CCOCC5)c4)n3)ccc12 [GW682569]	8	19	21	32	9	0	3	22	10	90
Cc1ccn2nc(-c3ccc(F)cc3)c(-c3ccncc3)c2c1.Cl [GW457859]	0	5	30	55	91.9	13	0	5	15	0
O=c1[nH]cc(-c2ccc(O)cc2)c2sc(-c3ccncc3)cc12 [GSK1033723]	1	26	18	10	10	0	14	5	0	98.8
OCCn1cc(-c2cnc3nnn(Cc4ccc5ncccc5c4)c3n2)cn1	0	0	0	0	3	0	0	0	0	0
O=C(Nc1cccc(Oc2ccc3nccn3n2)c1)Nc1cccc(C(F)(F)F)c1	0	0	0	20	0	0	0	0	0	96.1
O=C(NOCC1CC1)c1cc(Br)c(F)c(F)c1Nc1ccc(I)cc1Cl	0	0	0	16	0	0	2	0	0	0
C[C@@H](Oc1cc(-n2cnc3cc(-c4cnn(C)c4)ccc32)sc1C(N)=O)c1ccccc1Cl [GSK580432]	62	91.4	97.4	33	25	0	13	73	31	97.8
C[C@@H]1CCN(C(=O)N2CCCC2)C[C@@H]1N(C)c1ncnc2[nH]ccc12	6	45	0	0	15	0	0	0	0	82
Cl.Cl.NC[C@H](CC1CCCCC1)NC(=O)c1ccc(-c2ccnc3[nH]ccc23)s1 [GSK1581428]	0	0	0	7	68	43	35	5	0	99.7
CC(=O)c1c(-c2ccncc2)[nH]c(-c2ccncc2)c1C [GW493036]	14	0	50	62	0	0	9	17	0	78
Cc1ccc(Nc2ccnc(Nc3ccc4c(c3)CS(=O)(=O)C4)n2)cc1O.Cl [GW579362]	0	33	33	9	26	0	0	81	39	99.1
COc1cccc(C2=C(Nc3cccc(Cl)c3)C(=O)NC2=O)c1 [SB-341556]	20	29	19	0	5	0	11	17	0	38
COC(=O)c1cccc(NC(=O)NC2CCN(c3ccnc(NCc4ccc(F)cc4)n3)CC2)c1 [GSK1379860]	10	9	18	31	0	0	0	8	0	9
Cc1ccc(CC(=O)N2CCc3cc(-c4cn(C)c5ncnc(N)c45)ccc32)cc1 [GSK2634758]	12	0	53	17	15	0	10	25	26	50
C[C@@H](Oc1cc(-n2cnc3cc(-c4ccncc4)ccc32)sc1C(N)=O)c1ccccc1Cl [GSK479719]	32	76	90.2	2	7	0	26	44	0	97.5
Cn1ccc2ncnc(Oc3ccc(NC(=O)Nc4cccc(C(F)(F)F)c4)c(F)c3)c21	0	0	0	7	0	0	1	0	0	68
CC(=O)Nc1nc2cnc(Nc3cc(NC(=O)c4cccc(CC(C)(C)C#N)c4)ccc3C)nc2s1	0	47	0	26	1	12	9	17	0	40

SMILES	%Inh (WNK1) [%]	%Inh (WNK2) [%]	%Inh (WNK3) [%]	%Inh (WNK4) [%]	%Inh (YANK1) [%]	%Inh (YANK2) [%]	%Inh (YANK3) [%]	%Inh (YES) [%]	%Inh (YSK1) [%]	%Inh (YSK4) [%]
Cl.Nc1n[nH]c2cc(-c3ccccn3)ccc12 [GSK2189892]	0	5	0	0	2	0	0	7	8	5
CCNCC(Cc1ccccc1)NC(=O)c1cc(Br)c(-c2ccnc3[nH]ccc23)s1.Cl.Cl (stereo not shown) [GSK1383280]	0	0	9	28	23	0	11	19	18	92.5
Cn1ccc2ncnc(Oc3ccc(NC(=O)Nc4cnn(C(C)(C)C)c4)c(Cl)c3)c21	62	0	0	3	1	11	9	0	8	34
Cc1nnc(-c2ccc3occ(-c4ccc(S(C)=O)cc4)c3n2)o1 (stereo not shown)	0	0	0	0	0	0	16	0	7	0
COc1cccc(CNC(=O)NC2CCN(c3ccnc(Nc4cc(OC)c(OC)c(OC)c4)n3)C2)c1 (stereo not shown) [GSK1379765]	4	33	34	43	0	0	7	7	0	37
Cn1ccc2ncnc(Oc3ccc(NC(=O)Nc4cncc(C(F)(F)F)c4)c(Cl)c3)c21	0	0	0	0	0	2	25	0	0	17
O=C1NCCc2[nH]c(-c3ccncc3)cc21	0	26	0	22	0	0	6	0	0	99.4
Cn1cc(-c2cccc3c(N)c(C(N)=O)nnc23)cn1	11	0	0	0	30	0	0	0	5	94.4
CC(C)S(=O)(=O)N1CCN(Cc2ccc3c(c2)nc(NC(=O)c2ccsc2)n3C[C@H](O)c2ccccc2)CC1 [GW635815]	3	0	18	0	1	0	5	86	0	90.6
COC(=O)c1cccc(NC(=O)NC2CCN(c3ccnc(Nc4cc(OC)c(OC)c(OC)c4)n3)C2)c1 (stereo not shown) [GSK1379767]	0	24	49	39	12	0	0	0	16	0
COc1cc(Nc2nccc(N3CCC(NC(=O)c4cccc(C#N)c4)C3)n2)cc(OC)c1OC (stereo not shown) [GSK1379751]	13	19	37	39	0	0	0	20	3	39
Cc1cccc(-c2nc(Nc3ccncc3)c3sccc3n2)n1 [GW869641]	27	0	21	17	20	14	0	0	0	41
CS(=O)c1ccc(-c2coc3ccc(-c4n[nH]c(=O)o4)cc23)cc1 (stereo not shown)	0	0	0	0	9	10	0	0	7	55
Cn1ccc2ncnc(Oc3ccc(NC(=O)Nc4ccnc(C(F)(F)F)c4)c(Cl)c3)c21	0	0	0	0	0	0	0	0	0	14
NC(=O)Nc1sc(-c2ccc(F)cc2)cc1C(N)=O [GW789449]	0	0	2	0	4	0	0	0	0	82
Cn1ccc2ncnc(Oc3ccc(NC(=O)Nc4cc(C(C)(C)C)on4)c(Cl)c3)c21	0	20	0	0	0	5	0	3	0	99.5
Cc1ccc2c(-c3ccnc(Nc4ccc(C(F)(F)F)cc4)n3)cnn2n1 [GW819776]	3	0	0	0	0	0	0	0	0	43

From article PMC5540273 (PLoS ONE, 2017)
